# Test results as given in PubChem BioAssay (EPA / NIEHS).
# Active and inactive are the calls of the source. Rule for the calls: active = hit-call score of the fitted dose curve at least 0.9, where 1 is the maximum; inactive = score below 0.9.
# Columns and labels:
# [1] = target: Paired box protein Pax-6 (Homo sapiens) (UniProt P26367); experiment: ATG_Pax6_CIS: Attagene CIS-FACTORIAL HepG2 Assay for human Paired Box 6 (PAX6) (AID 2282956); settings: HepG2 CIS-FACTORIAL PAX6 reporter transcription, RNA readout; actives raise or lower the signal
# Sequence of Paired box protein Pax-6 (Homo sapiens) (P26367 whole entry, looked up): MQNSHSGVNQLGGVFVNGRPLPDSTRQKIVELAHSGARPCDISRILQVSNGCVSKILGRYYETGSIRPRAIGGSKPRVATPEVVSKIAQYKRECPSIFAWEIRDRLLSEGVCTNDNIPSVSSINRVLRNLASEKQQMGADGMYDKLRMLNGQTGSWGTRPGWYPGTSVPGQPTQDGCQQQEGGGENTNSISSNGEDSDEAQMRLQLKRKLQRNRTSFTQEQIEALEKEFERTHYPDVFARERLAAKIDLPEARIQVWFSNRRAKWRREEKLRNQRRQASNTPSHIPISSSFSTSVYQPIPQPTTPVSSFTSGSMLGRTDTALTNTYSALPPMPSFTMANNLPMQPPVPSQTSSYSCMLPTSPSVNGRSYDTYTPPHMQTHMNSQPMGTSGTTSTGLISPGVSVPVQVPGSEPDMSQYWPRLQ
# Summary of the method: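 HepG2 cells transiently transfected with cis-promoter-driven multiplexed reporter units sensing endogenous transcription factor activity; 24 h chemical exposure. Reporter mRNA quantified by RT-PCR, 6-FAM labelling, HpaI digestion and capillary electrophoresis; bidirectional fit versus DMSO baseline.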
# [2] = ATG_PPRE_CIS: Attagene CIS-FACTORIAL HepG2 Assay for human Peroxisome Proliferator-activated Response Element (PPRE) (AID 2282958); settings: HepG2 PPRE cis-element reporter, Attagene transcription factor profiling; actives raise or lower the signal
# Summary of the method: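 Cells are first transfected transiently with the multiplexed reporter library, then dosed for 24 h. Total RNA is reverse-transcribed, amplified, fluorescently end-labeled and HpaI-cut before capillary electrophoresis; activity is fitted bidirectionally against DMSO controls.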
# [3] = ATG_RORE_CIS: Attagene CIS-FACTORIAL HepG2 Assay for human RAR-related Orphan Receptor Element (RORE) (AID 2282959); settings: HepG2 Attagene cis-factorial RORE reporter, mRNA; actives raise or lower the signal
# Summary of the method: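 Cells were HepG2 carrying transfected cis-regulated reporter constructs, dosed for 24 hours. Total RNA was reverse-transcribed and reporter cDNA amplified, fluorescently labeled and sized by capillary electrophoresis. Activity was fitted bidirectionally relative to DMSO.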
# [4] = ATG_Sox_CIS: Attagene CIS-FACTORIAL HepG2 Assay for human SRY-box transcription factor (SOX) (AID 2282960); settings: HepG2 Attagene cis-factorial SOX reporter, mRNA; actives raise or lower the signal
# Summary of the method: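 Transient MRTU transfection of HepG2; 24 h compound incubation; TriZol RNA, oligo(dT) RT, PCR, 6-FAM primer extension, HpaI cut, CE. Bidirectional fit, DMSO = baseline.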
# [5] = target: Transcription factor Sp1 (Homo sapiens) (UniProt P08047); experiment: ATG_Sp1_CIS: Attagene CIS-FACTORIAL HepG2 Assay for human Specificity Protein 1 (Sp1) (AID 2282961); settings: HepG2 Sp1 cis-reporter transcription, actives raise or lower the signal
# Sequence of Transcription factor Sp1 (Homo sapiens) (P08047 whole entry, looked up): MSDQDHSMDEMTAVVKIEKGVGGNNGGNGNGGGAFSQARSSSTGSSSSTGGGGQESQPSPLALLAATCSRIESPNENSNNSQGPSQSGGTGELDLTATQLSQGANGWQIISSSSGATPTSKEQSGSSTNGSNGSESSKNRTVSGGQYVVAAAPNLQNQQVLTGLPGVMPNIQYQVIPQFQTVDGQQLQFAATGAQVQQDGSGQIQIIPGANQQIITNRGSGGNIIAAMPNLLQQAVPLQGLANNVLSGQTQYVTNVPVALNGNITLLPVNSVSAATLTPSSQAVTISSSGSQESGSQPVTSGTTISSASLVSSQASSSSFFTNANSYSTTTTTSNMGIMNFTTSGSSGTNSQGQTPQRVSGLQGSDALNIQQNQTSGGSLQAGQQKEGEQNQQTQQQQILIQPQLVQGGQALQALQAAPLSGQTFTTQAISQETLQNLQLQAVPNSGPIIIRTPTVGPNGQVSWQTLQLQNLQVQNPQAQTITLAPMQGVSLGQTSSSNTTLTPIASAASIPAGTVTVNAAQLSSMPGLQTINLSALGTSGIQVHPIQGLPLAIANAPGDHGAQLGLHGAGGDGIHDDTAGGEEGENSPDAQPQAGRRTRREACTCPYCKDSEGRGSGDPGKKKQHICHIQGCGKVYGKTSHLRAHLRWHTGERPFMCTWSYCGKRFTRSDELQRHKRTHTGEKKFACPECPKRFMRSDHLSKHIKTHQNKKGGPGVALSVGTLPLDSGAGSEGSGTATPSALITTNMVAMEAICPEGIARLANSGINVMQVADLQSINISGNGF
# Summary of the method: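 Endogenous Sp1 activity was gauged in human liver HepG2 cells bearing transfected reporter units under a cis-regulating promoter. After 24 h dosing, reporter mRNA was quantified by RT-PCR with capillary electrophoresis, and activity fitted bidirectionally versus DMSO.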
# [6] = ATG_SREBP_CIS: Attagene CIS-FACTORIAL HepG2 Assay for human Sterol Regulatory Element Binding (SREBP) (AID 2282962); settings: HepG2 Attagene cis-factorial SREBP reporter, mRNA; actives raise or lower the signal
# Summary of the method: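 HepG2 cells transiently transfected with multiplexed cis-promoter reporter units sensing endogenous transcription factors; reporter mRNA measured 24 h after dosing by RT-PCR, 6-FAM labeling, HpaI digestion and capillary electrophoresis. Bidirectional fit versus DMSO.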
# [7] = target: Signal transducer and activator of transcription 3 (Homo sapiens) (UniProt P40763); experiment: ATG_STAT3_CIS: Attagene CIS-FACTORIAL HepG2 Assay for human Signal Transducer and Activator of Transcription 3 (STAT3) (AID 2282963); settings: HepG2, Attagene cis-factorial STAT3 reporter transcription; actives raise or lower the signal
# Sequence of Signal transducer and activator of transcription 3 (Homo sapiens) (P40763 whole entry, looked up): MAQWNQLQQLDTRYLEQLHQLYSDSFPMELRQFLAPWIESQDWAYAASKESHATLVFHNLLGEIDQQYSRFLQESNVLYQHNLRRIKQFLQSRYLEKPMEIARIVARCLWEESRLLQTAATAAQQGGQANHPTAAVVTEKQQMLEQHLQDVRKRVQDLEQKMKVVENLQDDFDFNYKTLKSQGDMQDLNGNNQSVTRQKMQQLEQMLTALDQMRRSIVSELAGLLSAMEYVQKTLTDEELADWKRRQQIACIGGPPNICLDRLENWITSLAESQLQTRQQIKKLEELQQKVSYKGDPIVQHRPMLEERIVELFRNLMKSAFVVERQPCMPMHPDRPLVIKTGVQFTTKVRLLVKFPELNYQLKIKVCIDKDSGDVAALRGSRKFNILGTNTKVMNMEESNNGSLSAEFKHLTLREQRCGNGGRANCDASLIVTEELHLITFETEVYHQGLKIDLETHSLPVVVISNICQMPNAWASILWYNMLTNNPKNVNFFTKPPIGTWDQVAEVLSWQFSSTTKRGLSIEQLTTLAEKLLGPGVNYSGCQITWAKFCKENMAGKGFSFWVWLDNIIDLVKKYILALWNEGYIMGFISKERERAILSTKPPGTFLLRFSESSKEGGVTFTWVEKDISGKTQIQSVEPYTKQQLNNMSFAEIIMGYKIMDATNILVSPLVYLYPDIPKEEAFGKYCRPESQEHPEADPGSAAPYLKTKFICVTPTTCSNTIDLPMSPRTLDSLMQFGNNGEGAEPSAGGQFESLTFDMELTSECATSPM
# Summary of the method: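 Values derive from bidirectional fits relative to DMSO of reporter mRNA levels, measured by RT-PCR with capillary electrophoresis, in HepG2 cells carrying transiently transfected cis-regulated reporter units and exposed 24 h.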
# [8] = ATG_TA_CIS: Attagene CIS-FACTORIAL HepG2 Assay for human TA Basal Promoter (AID 2282964); settings: HepG2 Attagene CIS-factorial TA basal promoter reporter; actives raise or lower the signal
# Summary of the method: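 HepG2 cells transiently transfected with multiple reporter units under cis promoter elements, reporting endogenous transcription factor activity; this endpoint tracks the TA basal promoter as background control. Reporter mRNA after 24 h dosing measured by RT-PCR/capillary electrophoresis; bidirectional fits versus DMSO.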
# [9] = ATG_TCF_b_cat_CIS: Attagene CIS-FACTORIAL HepG2 Assay for human T-Cell-Factor with beta-catenin (TCF/b-cat) (AID 2282965); settings: HepG2 TCF/beta-catenin cis-reporter transcription, actives raise or lower the signal
# Summary of the method: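 Cells of the HepG2 line carry transiently transfected reporter units whose promoters respond to endogenous factors. Twenty-four hours post-dosing, reporter mRNA induction is measured by fluorescent RT-PCR and capillary electrophoresis, with DMSO as baseline.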
Structure (SMILES),outcome [1],outcome [2],outcome [3],outcome [4],outcome [5],outcome [6],outcome [7],outcome [8],outcome [9],AC50 [1],AC50 [6],AC50 [9],AC50 [2],AC50 [3],AC50 [7]
COC(=O)CCC(=O)OC,inactive,inactive,inactive,inactive,inactive,inactive,inactive,inactive,inactive,,,,,,
CN(C)CCCN1c2ccccc2Sc2ccc(Cl)cc21,,inactive,inactive,inactive,,,inactive,inactive,,15.9 µM (active),6.99 µM (active),7.68 µM (active),,,
CC(=O)O,inactive,,,inactive,inactive,inactive,inactive,inactive,inactive,,,,,,
CC(C)COC(=O)CCCCC(=O)OCC(C)C,inactive,inactive,inactive,inactive,,inactive,inactive,inactive,inactive,,,,,,
NCCOCCOCCN,inactive,,inactive,inactive,,inactive,inactive,inactive,inactive,,,,,,
CSc1ccc(Oc2ccc(S(N)(=O)=O)cc2CN(C)C)cc1C,inactive,inactive,inactive,inactive,,,inactive,inactive,,,23.4 µM (active),55 µM (active),,,
Cc1ccc(-c2cc(C(F)(F)F)nn2-c2ccc(S(N)(=O)=O)cc2)cc1,inactive,inactive,,inactive,inactive,inactive,inactive,inactive,inactive,,,,,,
CCCCC(CC)CO (configuration not stated),inactive,inactive,inactive,inactive,,inactive,inactive,inactive,inactive,,,,,,
CS(=O)(=O)c1ccc([C@@H](C[C@H]2CCC(=O)C2)C(=O)Nc2cnccn2)cc1Cl,inactive,inactive,inactive,inactive,,inactive,inactive,inactive,inactive,,,,,,
CN(C)C(=O)NC1(c2ccccc2)CCN(CCC[C@]2(c3ccc(Cl)c(Cl)c3)CCCN(C(=O)c3ccccc3)C2)CC1,,,,inactive,,,,inactive,inactive,4.94 µM (active),0.762 µM (active),,4.58 µM (active),4.93 µM (active),4.4 µM (active)
CC(C)c1cccc(C(C)C)c1NC(=O)NS(=O)(=O)c1cc(C(C)(C)O)co1,inactive,,inactive,inactive,inactive,inactive,inactive,inactive,inactive,,,,,,
CCCCCCC(CCCCCCCCCCC(=O)OCC(COC(C)=O)OC(C)=O)OC(C)=O (configuration not stated),inactive,,inactive,inactive,,inactive,inactive,inactive,,,,50 µM (active),39.6 µM (active),,
CCCCC(CC)COP(=O)(OCC(CC)CCCC)OCC(CC)CCCC (configuration not stated),inactive,inactive,inactive,inactive,,inactive,inactive,inactive,inactive,,,,,,
Cc1c(C)c2c(c(C)c1O)CCC(C)(COc1ccc(CC3SC(=O)NC3=O)cc1)O2 (configuration not stated),inactive,,,inactive,,,inactive,inactive,,,1.6 µM (active),18.5 µM (active),,,
Cc1cc(Cc2ccc(N)c(C)c2)ccc1N,inactive,,inactive,inactive,inactive,,inactive,inactive,inactive,,12.9 µM (active),,,,
c1ccc2occc2c1,inactive,,inactive,inactive,inactive,inactive,inactive,inactive,inactive,,,,,,
O=NO,inactive,inactive,inactive,inactive,inactive,inactive,inactive,inactive,inactive,,,,,,
Nc1nc(Cl)nc2c1ncn2[C@H]1C[C@H](O)[C@@H](CO)O1,inactive,,inactive,inactive,,inactive,inactive,inactive,inactive,,,,,,
NC(=Nc1ccccc1)Nc1ccccc1,,inactive,,inactive,,inactive,inactive,inactive,,34.6 µM (active),,6.54 µM (active),,29.5 µM (active),
CCCCCCCCCC[N+](C)(C)[O-],inactive,inactive,inactive,inactive,,inactive,inactive,inactive,inactive,,,,,,
Cn1cnc2c1c(=O)[nH]c(=O)n2C,inactive,inactive,inactive,inactive,,inactive,inactive,inactive,inactive,,,,,,
CN(C)C(=O)NC1(c2ccccc2)CCN(CC[C@@]2(c3ccc(F)c(F)c3)CN(C(=O)c3ccccc3)CCO2)CC1,inactive,inactive,,inactive,inactive,,inactive,inactive,,,26.8 µM (active),100 µM (active),,,
COC(=O)[C@H]1[C@H]2C[C@@H]3c4[nH]c5cc(OC)ccc5c4CCN3C[C@H]2C[C@@H](OC(=O)c2cc(OC)c(OC)c(OC)c2)[C@@H]1OC,,inactive,inactive,inactive,,,inactive,inactive,,8.41 µM (active),3.96 µM (active),7.31 µM (active),,,
CC(=O)OC1CC(C)OC(C)O1 (configuration not stated),inactive,inactive,inactive,inactive,inactive,inactive,inactive,inactive,inactive,,,,,,
COc1ccc(OC(F)(F)F)cc1CN[C@H]1CCCN[C@H]1c1ccccc1,inactive,,inactive,inactive,,,inactive,inactive,inactive,,19.4 µM (active),,,,
